Screens (PubChem)
CHT inh: inhibitors of human choline transporter CHT | B-score at 10 µM | actives 0.86% (n = 310,000) | AID 488975, 2010 | High affinity choline transporter 1 (Homo sapiens), Q9GZV3 | CHT-expressing cells, membrane potential dye, choline response; hits give low values;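 active = B-score over 3 SD under the library average, and starting fluorescence ratio not unusually high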;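 note: choline stimulus applied at its EC90 after an EC20 pre-addition; B-score computed on integrated fluorescence ratio after choline addition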
Target sequence (Q9GZV3 whole entry, looked up): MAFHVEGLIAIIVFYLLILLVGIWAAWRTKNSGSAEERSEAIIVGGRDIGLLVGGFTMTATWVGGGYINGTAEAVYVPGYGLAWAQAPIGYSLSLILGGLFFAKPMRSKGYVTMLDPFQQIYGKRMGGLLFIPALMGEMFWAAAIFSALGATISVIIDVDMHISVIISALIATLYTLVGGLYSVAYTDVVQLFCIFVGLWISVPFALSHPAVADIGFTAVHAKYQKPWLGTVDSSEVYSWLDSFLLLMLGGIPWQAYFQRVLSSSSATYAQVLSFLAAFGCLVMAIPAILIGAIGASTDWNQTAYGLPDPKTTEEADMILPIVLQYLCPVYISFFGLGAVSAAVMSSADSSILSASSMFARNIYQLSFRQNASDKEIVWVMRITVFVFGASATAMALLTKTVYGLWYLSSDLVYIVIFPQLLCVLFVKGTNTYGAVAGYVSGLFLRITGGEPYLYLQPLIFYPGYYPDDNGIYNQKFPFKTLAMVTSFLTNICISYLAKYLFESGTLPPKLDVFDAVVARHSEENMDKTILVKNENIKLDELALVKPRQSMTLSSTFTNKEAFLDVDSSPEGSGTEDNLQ
AI-2 QS modul: Vibrio harveyi AI-2 quorum sensing modulators, primary screen, JMH597 strain, luminescence/OD600 ratio; activity change, % at 7.5 µM; actives 0.4% (n = 300,000); AID 2094, 2009; Vibrio harveyi JMH597 AI-2 luminescence/OD600 ratio, 9 h; hits give low values; strain lacks LuxN and CqsS sensors; 0 = neutral-control median; in the data active = activity change below about -75%, passing the limit was not always enough; inconclusive = no clear call, values can overlap the other calls;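 note: luminescence divided by OD600 gain over 9 h not by final OD600 alone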
CHT PAM: CHT positive allosteric modulators, primary screen, cell-based, membrane potential dye, choline EC20 | B-score at 10 µM | High affinity choline transporter 1 (Homo sapiens), Q9GZV3 | actives 0.49% (n = 310,000) | AID 488977, 2010 | CHT-expressing cells; hits give high values; LV-AA mutant CHT in HEK293 cells;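 active = initial fluorescence not abnormally high and integrated response B-score, plate-corrected, over 3 SD above library mean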
PREPL inhibitor: PREPL enzyme inhibitors, primary screen, biochemical, fluorescence polarization | AID 2751, 2010 | Prolyl endopeptidase-like (Homo sapiens), Q4J6C6 | inhibition, % at 5.96 µM | recombinant PREPL, fluorescence polarization activity-based probe | actives 0.68% (n = 320,000); in the data active = inhibition above about 43%;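 note: 0% = enzyme with DMSO and 100% = wells lacking enzyme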
ALR inh: inhibitors of human ALR sulfhydryl oxidase, primary screen, biochemical, H2O2 detection, HRP-luminol luminescence, single point | actives 3.8% (n = 290,000) | purified ALR, DTT oxidation | FAD-linked sulfhydryl oxidase ALR (Homo sapiens), P55789 | inhibition, % (no concentration beside the values);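 active = mean replicate inhibition above about 79%, with every replicate also reaching it, limit read from the data; inconclusive = only one of the two criteria met; inactive = mean below limit and not every replicate reaching it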
CHT act confirm: CHT activators, confirmation, cell-based, membrane potential dye, duplicate; shares compounds with CHT PAM; CHT-expressing cells, membrane potential dye fluorescence (FDSS); % of choline EC20–EC90 response window; HEK293 expressing CHT LV-AA mutant; choline added at its EC20; activation, % at 10 µM; actives 91% (n = 2,500); AID 504833, 2011;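 active = primary screen active, with duplicate mean activation above negative control mean plus 3 SD, cut at about 11% in these data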
HEK293 MP dye: membrane potential response in parental HEK293 cells, counter-screen for CHT activator project, cell-based, membrane potential dye | shares compounds with CHT PAM | AID 623908, 2012 | ratio readout change at 10 µM, hits read low | actives 62% (n = 2,500) | membrane potential dye fluorescence (FDSS); measured after EC20 choline addition;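 active = duplicate-averaged ratio beyond 3 SD from buffer wells, up or down, though filed actives are nearly all decreases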
* hit, by the source's call; i = inactive; ? = inconclusive; . = not tested or not shown. Hits are enriched below; roughly 5% of the tested compounds scored in any of these assays.

SMILES | CHT inh | AI-2 QS modul | CHT PAM | PREPL inhibitor | ALR inh | CHT act confirm | HEK293 MP dye
COc1ccc(CCn2c(SCCN3CCCCC3)nc3ccccc3c2=O)cc1OC | i | 5 | 7.4* | -12 | -7 | 56* | -60*
Cc1ccc(S(=O)(=O)N2CCCCC2)cc1NS(=O)(=O)c1cccc(C(=O)O)c1 | i | 10 | i | -9 | 7 | . | .
O=C(NC1CCSc2ccccc21)c1cc([N+](=O)[O-])ccc1N1CCOCC1 (stereo unspecified) | i | 12 | 6.4* | 20 | . | 6 | i
NC1C2CN(c3nc4c(cc3F)c(=O)c(C(=O)O)cn4-c3ccc(F)cc3F)CC12 (stereo unspecified) | i | 6 | 7.9* | -7 | -3 | 60* | -67*
Cc1ccc(NC(=O)C(NCc2ccccn2)c2ccccc2)cc1 (stereo unspecified) | i | -2 | i | -2 | 1 | . | .
COc1ccc(NC(=O)CNc2cccc(S(=O)(=O)N3CCCCCC3)c2)c([N+](=O)[O-])c1 | . | . | . | 23 | -3 | . | .
Cc1c(N=c2scc(-c3ccccc3)n2CCO)c(=O)n(-c2ccccc2)n1C | i | -4 | i | 6 | 26 | . | .
CCOC(=O)c1c[nH]c2c(Cl)c(Cl)ccc2c1=O | i | 19 | i | 2 | -10 | 39* | -37*
CC1=CC(C)(C)N(C(=O)CCl)c2cc(C)ccc21 | i | 20 | i | 15 | 2 | . | .
c1ccc(-c2ccccc2OCCCN2CCCC2)cc1 | i | -2 | i | -6 | -8 | 2 | i
Cn1ccnc1-c1nc2ccccc2[nH]c1=O | i | 11 | 7.1* | 1 | -6 | 63* | -55*
Cc1ccccc1OCC(=O)NNC(=S)NC(=O)c1ccccc1[N+](=O)[O-] | i | 26 | i | -4 | . | . | .
Cc1ccn2cc(CCNS(=O)(=O)c3ccc4c(c3)OCCO4)nc2c1 | i | 5 | i | 6 | . | 25* | i
O=C(NNC(=O)C1C2C=CC(C2)C1C(=O)O)c1cc(Cl)ccc1O (stereo unspecified) | i | 26 | i | . | 16 | . | .
CCN(CC)CCNc1nc2c(c(=O)n(C)c(=O)n2C)n1C/C=C(/C)Cl | i | 22 | i | 0 | 9 | 68* | -42*
Cc1nc(N2CCN(C)CC2)c2sc(=S)n(C)c2n1 | i | 34 | i | -1 | -12 | 33* | -50*
O=c1[nH]c2ccc(S(=O)(=O)N3CCN(C4CCCCC4)CC3)cc2[nH]c1=O | i | 24 | i | 10 | 0 | 46* | -42*
COc1ccc(NC(=O)CSc2ccc(-c3cccnc3)nn2)c(OC)c1 | i | 21 | i | 6 | -19 | . | .
CCCCCC(=O)Cc1cc(O)cc2c1C(=O)Oc1cc(O)c(C(=O)O)c(CCCCC)c1O2 | i | -2 | i | 14 | . | 30* | -50*
c1ccc2c(N3CCCCC3)nc(N3CCOCC3)nc2c1 | i | 12 | 6.7* | 1 | . | 40* | -44*
COc1ccc(NC(=S)NC(C)c2ccncc2)cc1OC (stereo unspecified) | i | 10 | i | 7 | -12 | 18* | i
COc1ccccc1CNc1cc(CSc2ccc(Cl)cc2)nc(C)n1 | i | 3 | i | -53 | -7 | 23* | i
CC(C(=O)NCc1ccccc1Cl)n1cc([N+](=O)[O-])cn1 (stereo unspecified) | i | . | i | 8 | -3 | . | .
N#Cc1c(=O)c2nc(NCc3ccccc3)ncc2n2ccccc12 | i | 40 | i | 24 | -93 | 24* | -40*
COc1ccc(-n2c(-c3ccc(Cl)cc3)c[n+]3c2CCCCC3)cc1 | i | 17 | 12* | 17 | -10 | 44* | i
SMILES | CHT inh | AI-2 QS modul | CHT PAM | PREPL inhibitor | ALR inh | CHT act confirm | HEK293 MP dye
COCC1CCCCN1C(=O)c1ccc2nc(Cc3ccc(OC)c(OC)c3)oc2c1 (stereo unspecified) | i | 21 | i | 6 | 1 | . | .
C/C(CC(=O)Nc1ccc2c(c1)OCCO2)=N\NC(=O)c1ccccc1Cl | i | 25 | i | -22 | . | . | .
N#Cc1nc(COc2ccc(F)cc2)oc1N1CCN(Cc2ccccc2)CC1 | i | -2 | 7.7* | -28 | -5 | 31* | i
c1cncc(-c2nc(NCCCN3CCOCC3)c3c4c(sc3n2)CCC4)c1 | i | 12 | 6.9* | 18 | 4 | 24* | -47*
Cc1cc(N2CCN(c3ccccn3)CC2)n2nc(C)nc2n1 | i | 9 | i | 1 | . | . | .
Cc1cccn2c(=O)c(C=C(C#N)C#N)c(N3CCN(c4ccccc4)CC3)nc12 | i | 23 | i | . | -1 | . | .
CN1C(=O)c2c(sc3c2CC(C)(C)SC3)N2CCN=C12 | i | 29 | 15* | 4 | . | 60* | -55*
COc1ccc2c(c1)c(C(=O)CN1CCCCC1)c(C)n2C | i | -7 | i | 16 | -4 | 44* | -51*
Cc1cc(N2CCOCC2)c2c(N)c(Br)cc(C)c2n1 | i | 10 | 9.8* | -1 | 40 | 45* | -66*
Cc1ccc(NS(=O)(=O)c2ccc3[nH]c(=O)[nH]c3c2)cc1 | i | 13 | i | -7 | . | . | .
Cc1cn2nc(N)c3ccccc3c2n1 | i | . | i | 5 | -4 | 62* | -57*
COc1cccc(N2C(=O)Nc3ccc(Br)cc3C2(O)C(=O)NCCCOC(C)C)c1 (stereo unspecified) | i | 18 | i | 4 | -23 | . | .
CN(C)CCCn1c(NCc2ccc3c(c2)OCO3)nc2ccccc21 | i | 8 | i | 23 | 21 | 35* | -50*
COc1ccc(/C=C(\NC(=O)c2ccco2)C(=O)NCc2ccco2)cc1 | i | 11 | i | -2 | 3 | . | .
